USP2a inh: qHTS Assay for Inhibitors of Ubiquitin-specific Protease USP2a; Ubiquitin carboxyl-terminal hydrolase 2 (Homo sapiens), O75604; USP2a enzymatic assay, qHTS inhibition; Potency, µM (doses to about 38.3 µM), for the others: at the top dose activity change, negative = inhibition, actives largely listed as inhibitors; 60,000 tested, 0.1% active; note: nearly all actives have a fitted effect of over 60% in size
Target sequence (O75604 whole entry, looked up): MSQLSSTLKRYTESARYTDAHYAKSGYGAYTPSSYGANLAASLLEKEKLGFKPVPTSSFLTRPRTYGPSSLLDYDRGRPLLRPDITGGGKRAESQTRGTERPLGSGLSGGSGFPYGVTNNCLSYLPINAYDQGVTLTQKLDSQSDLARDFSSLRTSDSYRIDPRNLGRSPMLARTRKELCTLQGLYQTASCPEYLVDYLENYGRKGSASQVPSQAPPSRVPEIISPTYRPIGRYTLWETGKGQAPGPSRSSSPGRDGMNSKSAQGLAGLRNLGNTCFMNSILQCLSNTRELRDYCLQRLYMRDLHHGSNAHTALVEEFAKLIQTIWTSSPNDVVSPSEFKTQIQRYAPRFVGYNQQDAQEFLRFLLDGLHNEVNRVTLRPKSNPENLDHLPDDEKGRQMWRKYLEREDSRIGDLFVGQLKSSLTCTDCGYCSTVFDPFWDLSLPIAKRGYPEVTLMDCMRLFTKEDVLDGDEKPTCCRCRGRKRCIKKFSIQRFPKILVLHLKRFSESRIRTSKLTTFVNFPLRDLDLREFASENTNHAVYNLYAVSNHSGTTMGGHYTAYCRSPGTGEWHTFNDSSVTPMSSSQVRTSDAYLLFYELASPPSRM
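USP2 core (20 nM final) was preincubated with compound for 30 min at RT in 20 mM Tris-HCl pH 8.0, 2 mM CaCl2, 2 mM beta-mercaptoethanol; Ub-PLA2 (20 nM) plus NBD C6-HPC (20 uM) then added, fluorescence read after 2.5 h.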
Tau filament bind: qHTS Assay for Tau Filament Binding; 71,000 tested, 2% active; Potency, µM (series often up to 57.1 µM), for the others: top-dose activity change, negative = inhibition; AID 596, 2007; recombinant tau filaments, thioflavin S fluorescence, 15 h; filaments grown with octadecylsulfate alongside compound; Microtubule-associated protein tau (Homo sapiens), P10636;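 note: % is set by controls: 0 for no effect and ±100 for the full control effect; actives lower thioflavin S fluorescence by blocking filaments or displacing dye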
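Read-out: ThS fluorescence, 450 nm excitation/510 nm emission; lower signal marks blocked filament formation or displaced dye. Tau at 1 uM with 30 uM ODS, 10 uM ThS, 5 mM DTT, 100 mM NaCl, 10 mM HEPES pH 7.4; 15 h, 37 C.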
Hsp90 Hop PPI: qHTS Assay for Disrupters of an Hsp90 Co-Chaperone Interaction. AlphaScreen TPR2A-His6 binding biotin-Hsp90 C-terminal peptide. Potency, µM (series often up to 57 µM), without a hit: top-dose activity change, negative = inhibition. Hsp90 C-terminal peptide / TPR2A (Hop) interaction, human. 71,000 tested, 0.44% active. AID 595, 2007; active = well fitted curve in either direction with a large enough effect; inconclusive = small, poorly fitted or top-dose-only effect, or another doubt; note: % is set by controls: 0 for no effect and ±100 for the full control effect
15-hLO inh: qHTS Assay for Inhibitors of 15-hLO (15-human lipoxygenase); Polyunsaturated fatty acid lipoxygenase ALOX15 (Homo sapiens), P16050; purified 15hLO-1, xylenol orange hydroperoxide absorbance; Potency, µM (series often up to 57.1 µM), inactives show top-dose activity change, negative = inhibition, usual class: inhibitors; 74,000 tested, 1.4% active; AID 887, 2007; note: % is set by controls: 0 for no effect and ±100 for the full control effect; nearly all actives have a fitted effect of over 55% in size
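Compounds were preincubated 15 min at room temperature with 40 nM purified human enzyme (25 mM Hepes pH 7.5, 0.01% Triton X-100); 50 uM arachidonic acid reacted 6 min. Fe-xylenol orange detection, 30 min, absorbance ratio 573/405 nm.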
Starred values were filed as active, the others as inactive; i = inactive; ? = inconclusive; . = not tested or not shown; ! = not confirmed by another sample; [ ] = another dose, or the depositor's remark. A selection: hits, their analogues and other compounds. The true share with any hit is near 3.2%. Unless noted, calls come from the whole dose curve; as a rule, active = well fitted curve in the direction sought with a large enough effect; inconclusive = small, poorly fitted or top-dose-only effect, or another doubt; inactive = no such curve, though single readings can be large; an effect the other way counts as inactive or inconclusive. Potency is the fitted concentration of half-maximal effect.

SMILES | USP2a inh | Tau filament bind | Hsp90 Hop PPI | 15-hLO inh
CC(C)(C)c1cc(/C=C(\C#N)C(N)=S)cc(C(C)(C)C)c1O | 6% | -19% | ? | ?
CN1CCCC2(CCN(C(=O)c3cccn3C)CC2)C1 | 0% | -14% | 1% | -2%
COc1cccc(CCc2ccccc2OCC[C@@H]2C[C@@H](O)CN2C)c1 | . | . | . | 20µM*
C=CCn1c(-c2cccs2)nc2nc3ccccc3nc21 | 1% | 20µM* | 13% | 9%
COc1ccc(NC(=O)Cc2cccs2)c(OC)c1 | ? | 3.2µM* | -7%[11 µM] | -30%[11.4 µM]
CO[C@@H]1/C=C\O[C@]2(C)Oc3c(C)c(O)c4c(O)c(cc(O)c4c3C2=O)NC(=O)/C(C)=C\C=C/[C@H](C)[C@@H](O)[C@H](C)[C@H](O)[C@H](C)[C@H](OC(C)=O)[C@@H]1C | . | -7%[11.4 µM] | -6%[11 µM] | -17%[11.4 µM]
COc1cc([C@@H](O)CO)ccc1OS(=O)(=O)O | -1% | -1% | -9% | 9%
N#Cc1cc2c(nc1SCc1nc3ccccc3[nH]1)CCC2 | 32% | 32µM* | 12% | 16µM*
Oc1cccc(C=NCc2ccccc2)c1O | . | . | . | 5µM*
COc1cc2c(cc1OC)C(CCN)=NCC2 | . | -29%[11.4 µM] | -1%[11 µM] | 11%[11.4 µM]
O=C(Nc1cccc2cccc(NC(=O)c3ccco3)c12)c1ccco1 | 23% | 13µM* | -16% | -14%
COc1ccc2nc3cc(Cl)ccc3c(Nc3ccc(O)c(CN4CCN(C)CC4)c3)c2c1 | . | 0.25µM* | -1%[11 µM] | 9%[11.4 µM]
Cc1ccc(Oc2cc(C)nc(-c3ccccc3O)n2)cc1 | -5% | 9% | 23% | 3%
c1csc(CNc2ncncc2-c2ccc3c(c2)OCO3)c1 | -17% | -8% | -6% | ?
COCCn1c(=O)c(-c2cn(C)c3ccccc23)nc2cnc(Oc3cccc(Cl)c3)nc21 | 186% | 27% | 2% | 0%
CN(C)c1ccc(-c2nccc(NCc3cccs3)n2)cc1 | ? | 31% | -18% | ?
COc1c(O)cccc1O | 0% | . | . | 2%
CN(C)c1ccc(C2N([C@H](C#N)c3ccc(N(C)C)cc3)CCCN2[C@@H](C#N)c2ccc(N(C)C)cc2)cc1 (some centres not stated) | . | 6%[11.4 µM] | 1%[11 µM] | -2%[11.4 µM]
CCCCCOc1ccc(N2C(=O)CC(N(O)c3ccccc3)C2=O)cc1 (configuration not stated) | 4% | 13µM* | -3% | -5%
Cc1nc(NCc2ccccc2)c2nc(-c3ccccc3)n(CCN3CCOCC3)c2n1 | . | 7% | -5% | 20µM*
C/C(CCN1CCCCc2nc(C)c(C)cc21)=N\OC[C@@H](O)COCc1ccco1 | . | . | . | 4%[11.4 µM]
CN(C)c1ncc2nc(-c3ccc(F)cc3)c(=O)n(Cc3cccs3)c2n1 | 68% | -1% | -6% | -12%
FC(F)(F)c1ccccc1-c1nccc(NCc2cccs2)n1 | -4% | 1% | 17% | -13%
Nc1ccccc1C(=O)C[C@@H](N)C(=O)O | . | 40µM* | ? | .
Cc1ccc(S(=O)(=O)C(C#N)c2nc3ccccc3nc2N2CCCC2)cc1 (configuration not stated) | 32% | 180% | -19% | ?
SMILES | USP2a inh | Tau filament bind | Hsp90 Hop PPI | 15-hLO inh
Cc1cc(N)c2ccccc2[n+]1CCCCCCCCCCCCCC[n+]1c(C)cc(N)c2ccccc21 | 16µM* | i | ? | ?
Cc1ccc(S(=O)(=O)c2cc3c(=O)n4ccccc4nc3n(Cc3ccco3)c2=N)cc1C | 22% | i | -5% | 32µM*
c1cc2c(cc1Nc1nc(-c3ccc4c(c3)OCO4)cs1)OCCO2 | 6% | 25µM* | -17% | -30%
O=C(Nc1ccc(Cl)cc1C(=O)NCc1cccnc1)c1ccco1 | 2% | -13% | 3% | 3%
CC(=O)N1CCC[C@@]2(CCN(C(=O)Nc3ccccc3)C2)C1 | 5% | 3% | 3% | 7%
O=c1cc(-c2ccccc2)oc2cc(O)c(O)cc12 | -22% | . | . | 16µM*
Cc1cc(NC(=O)CCCC(=O)Nc2ccc(F)cc2)no1 | -5% | 3% | 0% | -2%
c1ccc(-c2nnc(CN3CCCc4ccccc43)o2)cc1 | 21% | 64% | -21% | ?
NC(=O)/N=N/C(N)=O | . | 3% | -2% | 13%
C#C[C@]1(O)CCC2C3CCC4=C(CCC(=O)C4)C3CC[C@@]21C (some centres not stated) | -6% | . | . | ?
COC(=O)c1ccc2c(c1)SC1=C(CCCC1=O)N2 | -4% | 16µM* | -9% | 16µM*
CCOC(=O)c1sc(-c2ccccc2)cc1N | -19% | -17% | 26% | 1%
COC(=O)C1=C(C)NC(C)=C([N+](=O)[O-])[C@H]1c1ccccc1C(F)(F)F | 2% | 32µM* | -7% | -5%[25.6 µM]
Oc1ccccc1NCC(O)Cn1ccc2ccccc21 (configuration not stated) | 24% | 13µM* | ? | 6.3µM*
COc1ccc(C2/C(=C(/O)c3ccccc3)C(=O)C(=O)N2CCO)cc1 (configuration not stated) | . | . | . | -8%
CNc1ccc(O)cc1 | . | 20µM* | -6% | ?
CC(=O)N1CCC2(CCN(Cc3ccc(C#N)cc3)CC2)CC1 | 7% | -9% | -12% | 5%
COc1cccc(-c2cncnc2NCc2cccnc2)c1 | 25% | -1% | -11% | 16µM*
CN(C)c1ncc2nc(CCc3ccccc3)c(=O)n(Cc3cccs3)c2n1 | 69% | 46% | 25µM* | ?
O=C(Nc1ccccc1N1CCCC1)c1ccc(Br)o1 | 1% | -18% | -10% | -8%
COC(=O)[C@@]1(Cc2ccc(OC)cc2)[C@H]2c3cc(C(=O)N(C)C)n(Cc4ccc(C)o4)c3C[C@H]2CN1C(=O)c1ccccc1 | . | 0% | -6% | .
O=C(NCCO)c1nc(NCCO)c2ccccc2n1 | -2% | 2% | -6% | 12%
O=C(Nc1nc(-c2cc3ccccc3oc2=O)cs1)c1ccco1 | . | 128% | 9% | -7%
CN1Cc2cc(C(=O)c3cc(Cl)cc(CSc4ncccn4)c3O)cnc2NC1=O | 13% | 16µM* | -6% | -18%
COc1ccccc1-c1cc(C(=O)N2CCN(c3ccccc3OC)CC2)no1 | 5% | 0% | -2% | -7%
SMILES | USP2a inh | Tau filament bind | Hsp90 Hop PPI | 15-hLO inh
O=S(=O)(O)c1ccc2c(N=Nc3c(O)ccc4ccccc34)cccc2c1 | . | 3.2µM* | ? | -14%[11.4 µM]
Cc1cc(=Nc2ccc3c(c2)c(N)cc(C)[n+]3C)nc(N)n1C | . | 102%[11.4 µM] | -6%[11 µM] | 48%[11.4 µM]
CC[N+](CC)(CC)CCOc1ccc(/C=C\c2ccccc2)cc1 | . | -63% | -10% | 16µM*
Cc1noc(C)c1-c1nc(N(C)C)c2ccccc2n1 | -15% | -5% | -2% | 16µM*
O=C(O)c1cc2cc(Cc3cccnc3)ccc2o1 | -3% | -13% | -5% | 4%
CN(C)c1ncnc2ccc(-c3cccc(C#N)c3)cc12 | -11% | -3% | -8% | 7%
